Compounds without any hit were thinned out: in the full panel of roughly 83,000, 20% have a hit.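 Percent growth is the endpoint: 0 to 100 indicates growth inhibition (40 means 60% inhibition), 0 means no net growth, and negative values indicate cell death.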 A number with no mark means an inactive call. Activity calls are given as the source filed them. Rule for the calls: active = growth percent below 10; inactive = the rest.
Experiments:
Assay in all cases: NCI-60 one-dose screen, 48 h (100 = growth as untreated, 0 = no growth, -100 = all killed)
Conditions in all cases: 10 µM unless noted
[1] = test system: HCT-15 colon
[2] = test system: HT29 colon
[3] = test system: SNB-75 CNS
[4] = test system: SNB-19 CNS
[5] = test system: U251 CNS
[6] = test system: PC-3 prostate
[7] = test system: SK-MEL-5 melanoma
[8] = test system: UACC-62 melanoma
[9] = test system: LOX IMVI melanoma
[10] = test system: SK-MEL-28 melanoma

SMILES | growth [1] | growth [2] | growth [3] | growth [4] | growth [5] | growth [6] | growth [7] | growth [8] | growth [9] | growth [10]
COC(=O)CSc1ccc(Cl)cc1 | 106% | 103% | 94.9% | 103% | 103% | 107% | 114% | 114% | 102% | 108%
CCOC(=O)c1cc(N)nc2ccccc12 | 107% | 97.4% | 112% | 106% | 103% | 104% | 106% | 108% | 96.7% | 123%
CN1C(=O)N(C)C2C1NN=c1s/c(=C\c3ccc(Br)cc3)c(=O)n12 (stereo not given) | 22.8% | 10.7% | 11.4% | 34.9% | 29.3% | 18.3% | 14% | 27.9% | 35.8% | 71.1%
CCOC(=O)C1C(=O)C=C(c2cc(OC)c(OC)c(OC)c2)CC1c1sc(N(C)Cc2ccccc2)nc1Cl (stereo not given) | 92.1% | 90.7% | 79.6% | 77.5% | 87.8% | 64% | 72.7% | 64.7% | 94% | 115%
O=C1SCN(Cc2ccccc2)CN1Cc1ccccc1 | 98% | 90.4% | 91% | 108% | 99.5% | 86.3% | 92.8% | 89.6% | 70.2% | 111%
CCOc1cc(/C=N\NC(=O)C[N+](C)(C)C)ccc1O | 103% | 105% | 106% | 117% | 105% | 99.6% | 105% | 111% | 103% | 117%
COc1ccc(C(=O)OC2C(OC3C(O)COC(O[C@H]4C[C@H]5[C@@H]6CC=C7C[C@@H](O)CC[C@]7(C)[C@H]6CC[C@]5(C)[C@H]4[C@H](C)C(=O)CCC(C)C)C3OC(=O)C(C)C)OCC(O)C2O)cc1 (stereo not given in full) | -8.16% (active) | 12.1% | 21.4% | 27.8% | 2.54% (active) | 2.36% (active) | -36.3% (active) | -35.6% (active) | -17.5% (active) | -49.6% (active)
N=C(N)c1ccc(-c2ccc(-c3ccco3)o2)cc1F | -40.6% (active) | -2.59% (active) | 41.4% | 67.2% | -16.8% (active) | 24.5% | -93.6% (active) | -68.6% (active) | -9.26% (active) | -46.8% (active)
CC(C)CCSc1nc(Nc2ccccc2)c(C#N)c(-c2ccc(F)cc2)n1 | 71.7% | 49.9% | 42.1% | 53% | 14% | 59.1% | 96.6% | 82.4% | 60.4% | 87.3%
CCOC(=O)c1cnc(SCC)nc1SC#N | 63.3% | 81.5% | 93.1% | 110% | 89.2% | 91.7% | 126% | 94.3% | 83% | 108%
O=C(O)C(CCc1ccccc1)NCc1ccccc1 (stereo not given) | 99.2% | 96.2% | 90.3% | 97.5% | 107% | 91.3% | 109% | 94.5% | 92% | 107%
COc1ccc(-c2cc(-c3ccc(OC)cc3)c3sc(=O)[nH]c3n2)cc1 | 90.2% | 102% | 88.6% | 73.8% | 72.6% | 86.1% | 96.4% | 90.1% | 92.3% | 115%
COc1cc(Cl)cc(-c2nn(C(=O)NCCN3CCOCC3)cc2-c2ccncc2)c1 | 45.7% | 34.1% | 28.9% | 69.2% | 57.7% | 70.6% | 35.5% | 52.4% | 63.2% | 61.4%
CCCCCCCCCCCCCCCC1=NCCN1 | 0.909% (active) | 4.17% (active) | 82.7% | 24.8% | 16.1% | 47.6% | 80.6% | 76.1% | 1.64% (active) | 80.7%
O=C1OC(/C=C/c2ccccc2)=NC/1=C/c1ccccc1[N+](=O)[O-] | 97.9% | 98.2% | 82% | 104% | 100% | 92.7% | 99.8% | 110% | 89.1% | 97.3%
CC(C)(C)c1ccc(OC(=O)Nc2ccccc2)cc1 | 104% | 101% | 106% | 109% | 101% | 96.3% | 104% | 110% | 102% | 122%
CCN(CC)CC(=O)Nc1c(C)ccc(N)c1C | 97.1% | 91.7% | 91.7% | 100% | 96.1% | 97.5% | 99.6% | 97.6% | 96.4% | 107%
COc1ccc2c(c1)C1=NN(C(=O)CO)[C@H](c3ccc(OC(F)(F)F)cc3)[C@@H]1CC2 | 84.7% | 92.3% | 90.3% | 93.4% | 87.3% | 72.9% | 83.4% | 76.3% | 88.7% | 121%
O=C(CCCCCCN1CC(=O)N2[C@@H](c3ccc(Cl)c(Cl)c3)c3[nH]c4ccccc4c3C[C@H]2C1=O)NO | 92.3% | 33.8% | 6.3% (active) | 54.3% | 40.5% | 25.7% | 51.3% | 35.2% | -55.2% (active) | 52.4%
CC(C)N(C(=S)SSC(=S)N(C(C)C)C(C)C)C(C)C | 97.7% | 88.1% | 102% | 109% | 94.5% | 86.4% | 109% | 105% | 97.1% | 100%
COc1cnc2c(c1)C(=O)c1c-2n(CCCNC(C)C)c(=O)c2cc(Cl)ccc12 | -47.2% (active) | -90.6% (active) | 10.4% | -23.2% (active) | -86.6% (active) | -51.7% (active) | -81.3% (active) | -62.8% (active) | -88.1% (active) | -89.7% (active)
Cc1ccncc1NC=O | 104% | 111% | 103% | 102% | 101% | 99% | 101% | 101% | 104% | 112%
CCN(CCC#N)c1ccccc1 | 108% | 109% | 98.6% | 106% | 103% | 90.8% | 111% | 98.2% | 102% | 113%
CC(NC(=O)c1ccccc1)C(=O)Nc1ccccc1 (stereo not given) | 115% | 103% | 88.3% | 107% | 101% | 92.8% | 104% | 104% | 99.6% | 115%
COc1cnc2c(c1)C(=O)c1c-2n(CCCN2CCNCC2)c(=O)c2cc(Cl)ccc12 | -89.4% (active) | -80.4% (active) | 39.7% | 30.4% | -98.4% (active) | -84% (active) | 45.2% | -45% (active) | -84.6% (active) | -88.2% (active)
CCOC(=O)C1OC2(CCCC2)OC1C(=O)OCC (stereo not given) | 106% | 99.2% | 104% | 99.3% | 109% | 97.6% | 101% | 96.7% | 102% | 122%
O=C(CCl)N1c2ccccc2Oc2ccc3ccccc3c21 | -81.1% (active) | -49.8% (active) | 22.1% | 24.5% | -64.3% (active) | 6.63% (active) | 3.7% (active) | -0.259% (active) | -81.1% (active) | 53.8%
C=C1C(=O)O[C@H]2[C@H]1CC/C(COC(=O)NCc1ccc(Cn3c(=O)sn(CCCl)c3=O)cc1)=C\CC[C@@]1(C)O[C@@H]21 | 27.6% | 15.1% | 85.5% | 99% | 78.7% | 78.7% | 81.7% | 69.5% | 60.8% | 64.3%

From PubChem BioAssay (NCI)
